# Source: PubChem (National Center for Advancing Translational Sciences (NCATS))
# D3 antag – blocks the human D3 dopamine receptor. P35462. D3R cells, DiscoveRx beta-arrestin luminescence, antagonist mode; active compounds read low. max response, negative = inhibition, %. 360,000 tested, 2.5% active. AID 652054; in the data active = max response below about -50%; inconclusive = no clear call, values can overlap the other calls; note: % is set by controls: 0 for no effect and ±100 for the full control effect
#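 Cells expressing the human receptor were seeded at 1500 cells/well, incubated overnight at 37 degrees C in 5% CO2, then exposed to library compounds with dopamine controls for 90 minutes at 37 degrees C before luminescent detection.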
# D1 agonist – agonists of human D1 dopamine receptor | HEK293 T-REx D1 cells, calcium flux, agonist mode | activation, % at 2 µM | 360,000 tested, 1% active | AID 504660; in the data active = activation above about 30%; note: 0% is about no effect
# Target sequence (P21728 whole entry, looked up): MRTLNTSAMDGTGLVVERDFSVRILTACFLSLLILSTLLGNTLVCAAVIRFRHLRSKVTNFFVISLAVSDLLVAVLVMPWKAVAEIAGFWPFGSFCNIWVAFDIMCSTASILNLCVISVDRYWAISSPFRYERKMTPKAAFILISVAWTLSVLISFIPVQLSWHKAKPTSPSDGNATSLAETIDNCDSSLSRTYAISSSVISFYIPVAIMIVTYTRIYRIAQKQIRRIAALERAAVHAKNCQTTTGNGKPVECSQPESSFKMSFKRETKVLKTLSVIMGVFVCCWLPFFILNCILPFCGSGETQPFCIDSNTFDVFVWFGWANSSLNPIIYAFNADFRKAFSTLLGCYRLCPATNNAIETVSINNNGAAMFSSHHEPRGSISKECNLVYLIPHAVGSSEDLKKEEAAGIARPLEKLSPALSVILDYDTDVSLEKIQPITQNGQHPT
#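 Inducible HEK293 T-REx D1 cells, force-coupled to calcium signalling, were plated at 4000 cells/well with tetracycline and held overnight at 30 C. After no-wash calcium dye loading, compound-evoked calcium rise over 180 s flagged agonists.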
# D1 antag – human D1 dopamine receptor antagonism | P21728 | HEK293 TREx D1 cells, calcium flux, dopamine EC80; active compounds read low | activity change, negative = inhibition, % at 10 µM | 360,000 tested, 3.2% active; in the data active = activity change below about -30%; note: % is set by controls: 0 for no effect and ±100 for the full control effect
#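 Allosteric or orthosteric antagonism assessed as attenuation of the calcium response to EC80 dopamine, added 180 s after compound, in induced HEK293 Trex D1 cells loaded with no-wash calcium dye.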
# D3 ag – agonists of human D3 dopamine receptor; D3R DiscoveRx beta-arrestin cells, luminescence, 90 min; AID 652048; max activation, %; 410,000 tested, 0.58% active; in the data active = max activation above about 30%; note: 0% is about no effect
#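 Agonist-mode cell screen: cells plated at 1500/well and incubated overnight at 37 °C, then exposed to library compounds for 90 min at 37 °C. Detection reagent was added for 30–60 min at room temperature, and luminescence was read.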
# D1 potentiator – enhances dopamine response at the human D1 receptor. potentiation, % at 10 µM. HEK293 TREx D1 cells, calcium flux, dopamine EC20 potentiation. 360,000 tested, 0.036% active. AID 504651. P21728; in the data active = potentiation above about 30%; note: 0% is about no effect
# Active calls of the source: *; u = inconclusive; x = not tested or not shown. Compounds with a hit are over-represented: about 6% of the library has one in this group of screens.
SMILES,D3 antag,D1 agonist,D1 antag,D3 ag,D1 potentiator
Cc1nn(-c2ccccc2)c2sc(C(=O)n3cccn3)cc12,u,2,14,-11,10
Cn1c(=O)[nH]c(=O)c2c1nc(CN1CCN(c3ccccc3F)CC1)n2Cc1ccc(F)cc1,x,-1,26,-1,4
CN1CCN(C(=O)/C(=C/c2ccccc2)c2ccccc2)CC1,-59*,0,3,-29,3
Cc1ccc(S(=O)(=O)/C=C2\OCc3ccccc32)cc1,7,x,x,3,x
COc1ccc(OCCSc2ncccn2)cc1,-17,2,-6,-3,1
CCCCC(Sc1nc(N)c(NC(=O)c2ccco2)c(=O)[nH]1)C(=O)O (stereo not drawn),-2,1,1,3,1
CN(CCCNC(=O)CCCOc1cc(=O)n(C)c2ccccc12)Cc1ccccc1,-10,0,-3,0,0
Cc1cc(C)c(NS(=O)(=O)c2cccc3cccnc23)c(C)c1,-3,0,3,-8,-2
O=C(Cn1ccc2ccccc2c1=O)N1CCN(Cc2ccc3c(c2)OCO3)CC1,13,-1,-57*,4,-4
COc1cc(C(=O)NCCOc2cc(C)ccc2C(C)C)cc(OC)c1OC,24,4,7,10,0
Cc1ccccc1NC(=O)Cn1nc(-c2ccc(F)cc2)c2cnc3ccccc3c21,x,3,-37*,1,-6
COc1ccccc1CC(=O)N1CCN(c2cccc(Cl)c2)CC1,5,6,-11,10,2
N#C/C(=C\c1ccc(-c2ccccc2)o1)C(=O)Nn1cnnc1,-69*,3,10,0,-2
O=C(Nc1ccc([N+](=O)[O-])cc1)Nc1nc(-c2ccc(Cl)s2)cs1,-22,29,-47*,-6,-7
CC1(c2nnnn2C2CCCC2)CCC(=O)N1c1ccc2c(c1)OCCO2 (stereo not drawn),-4,x,x,1,x
CCn1c(CN2CCC(C)CC2)nc2cc(NC(=O)c3ccc([N+](=O)[O-])cc3)ccc21,x,-2,-9,60*,0
Cc1cc(S(=O)(=O)Nc2ncnc3sccc23)ccc1F,-18,x,x,-5,x
COC(=O)c1cc(NC(=O)Nc2cccc(Cl)c2)ccc1Cl,-16,25,-41*,-10,-10
COc1ccccc1OCC(=O)Nc1ccc(S(=O)(=O)N(C)c2ccccc2)cc1,2,12,-41*,2,-1
COc1cccc2cc(C(=O)N(C)C3CCN(C)CC3)c(=O)oc12,29,1,-39*,-7,-10
COc1ccc2[nH]c3nc(SCC(=O)Nc4cccc(NC(C)=O)c4)nnc3c2c1,1,0,5,1,-5
O=C(OCCN1C(=O)c2cccc3c(N4CCOCC4)ccc(c23)C1=O)c1ccccc1Cl,-2,167*,-25,23,24
O=C1c2ccsc2SCCN1Cc1c(Cl)cccc1Cl,-61*,-2,11,-2,0
Cn1cccc1C(=O)NC(=O)COC(=O)c1ccc(S(C)(=O)=O)cc1,32,x,x,-10,x
COc1ccc(Cl)cc1N1C(=O)C2CCCN2C1c1sccc1C (stereo not drawn),-63*,3,-5,-2,-5
SMILES,D3 antag,D1 agonist,D1 antag,D3 ag,D1 potentiator
O=C(CSc1nnc(-c2ccco2)o1)NC(=O)Cc1ccccc1,-15,4,5,-6,-3
O=C(CN1CCN(Cc2ccccc2)CC1)NCCNc1ccc([N+](=O)[O-])cn1,-19,2,6,-5,-1
Cc1cccc(C(=O)N/N=C/c2cc(Br)c(Br)o2)c1,-2,4,-59*,-6,-3
C=CCn1c(Sc2ncc([N+](=O)[O-])s2)n[nH]c1=O,-80*,1,3,-36,-4
CCN(CC)C(C)CN1c2ccccc2Sc2ccccc21 (stereo not drawn),x,x,x,-19,x
O=C(CCn1c(=O)oc2ccccc21)NCCCN1CCN(c2ccc(F)cc2)CC1,-52*,9,-22,1,0
COc1ccc(NC(=O)C[C@H]2C(=O)N(c3ccc(OC)cc3)C[C@@H]2CSC)cc1,-9,x,x,-3,x
CC(NC(=O)C(=O)Nc1c2c(nn1-c1ccc(F)cc1)CSC2)c1ccccc1 (stereo not drawn),x,12,x,4,0
O=C(C1=NN(c2ccccc2)C2C(=O)N(c3ccccc3)C(=O)C12)c1ccccc1 (stereo not drawn),37,324*,-32*,5,25
C#CCOCCOCCOCCNc1nc(N2CCN(C(=O)CCCCCCCCCCNC(=O)[C@H]([C@@H](C)CC)n3cc(CCCCCN)nn3)CC2)nc(N2CCN(C(=O)CCCCCCCCCCNC(=O)[C@@H]([C@H](C)O)n3cc(C)nn3)CC2)n1,7,156*,3,-8,55*
CCC1CN(C(=O)Nc2ccc(C(=O)O)cc2)c2cc(Cl)ccc2O1 (stereo not drawn),x,1,-13,2,0
Nc1nc(N)c(N=O)c(Nc2cccc(Cl)c2)n1,-23,x,x,2,x
CCCCCC(O)(CCN1CCCCC1)c1ccc(OCC)cc1 (stereo not drawn),-25,35*,-2,-13,-1
CCOC(=O)C(=O)N(C)c1c(CC)nc2c(OCc3ccc(OC)cc3)cccn12,-27,x,x,-6,x
CCOc1ccc(CCNC(=O)c2cc(C)nc3c2c(C)nn3-c2cccc(F)c2)cc1,x,5,-15,63*,4
C/C(=N\Nc1ccc([N+](=O)[O-])cc1)c1ccco1,-21,33*,-3,-6,-7
S=C(c1ccc(Cl)cc1)N1CCN(Cc2ccccc2)CC1,-69*,2,3,-24,5
O=C(CSc1nnc(NC(=O)C2CCC2)s1)Nc1ccc(N2CCOCC2)cc1,-73*,3,4,-11,-1
COc1ccccc1C(CNc1ncnc2sc(C)c(C)c12)N(C)C (stereo not drawn),-5,-2,-8,-12,0
CCCOc1ccccc1OCC(=O)Nc1cc(Cl)ccc1-n1cncn1,-1,6,-71*,-11,-11
Cc1nc(Nc2ccccc2)c2oc3ccc(Cl)cc3c2n1,-6,0,-10,93*,-1
O=C(NC1CCN(Cc2ccccc2)CC1)c1ccc(Cn2c(=O)c3ccccc3n(Cc3ccc(Cl)cc3)c2=O)cc1,x,-1,-18,-10,1
COc1ccc(OCCN2CCC(C(=O)NC(c3ccc(C)cc3)c3ccccn3)CC2)cc1 (stereo not drawn),-74*,x,x,-18,x
CCOc1cc(CNCCc2ccc(S(N)(=O)=O)cc2)ccc1OCC(=O)NC(C)(C)C,14,2,-1,-24,-2
COc1ccccc1CNC(=O)CCc1c(C)nc2c(c(C)nn2-c2ccc(C)c(C)c2)c1C,x,-2,-73*,0,-3
SMILES,D3 antag,D1 agonist,D1 antag,D3 ag,D1 potentiator
CC(C)OCCCNC(=O)c1ccc(Br)cc1,21,0,-5,2,-1
Cc1cc2c(cc1S(=O)(=O)CCC(=O)N1CCC(C)CC1)OCC(=O)N2,x,26,-10,6,-4
Cc1cc(C)c(C(=O)CSc2n[nH]c(=O)n2C2CC2)cc1C,12,11,-37*,1,-9
CCOC(=O)c1sc(NC(=O)c2ccccc2)cc1C,5,42*,-14,-4,-6
COc1ccc(NC(=O)c2cccs2)cc1,-9,2,-9,-4,-6
Cc1csc(CNc2ncnc3ccc(-c4ccc5c(ccn5C)c4)cc23)c1,x,3,5,x,2
